“And” between values parts separate entries of the source, which are not always exact repeats. Equal values may be shown once. Where a name gives a salt, the structure may show the parent alone.
Key:
Test in all cases: cell viability relative to vehicle control; higher = less cytotoxic
Conditions in all cases: 10 µM
[1] = system: K562
Method in brief: (§1)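 Screening covered the Selleck bioactive, kinase and epigenetic probe libraries, less identity-inconsistent compounds, on CRISPR-edited mutant clones and isogenic wild-type clones of four leukaemia lines. Cells, at 2000 per well in 50 µL medium, received a single 10 µM acoustically dispensed dose. After 48 h the supernatant was removed and CellTiter-Glo luminescence was read. Viability was analysed in Genedata Screener as percent of the on-plate vehicle control.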

[2] = system: MARIMO
Method in brief: as §1

[3] = system: MOLM14
Method in brief: as §1

[4] = system: OCI-AML2
Method in brief: as §1

| SMILES | cell viability ([1]; SRSF2 genotype: SRSF2 P95H/wt) | cell viability ([1]; SRSF2 genotype: SRSF2 wt/wt) | cell viability ([2]; SRSF2 genotype: SRSF2 P95H/wt) | cell viability ([2]; SRSF2 genotype: SRSF2 wt/wt) | cell viability ([3]; SRSF2 genotype: SRSF2 P95H/wt) | cell viability ([3]; SRSF2 genotype: SRSF2 wt/wt) | cell viability ([4]; SRSF2 genotype: P95H/wt) | cell viability ([4]; SRSF2 genotype: wt/wt) |
| --- | --- | --- | --- | --- | --- | --- | --- | --- |
| N[C@@H](CC(=O)N1CCn2c(nnc2C(F)(F)F)C1)Cc1cc(F)c(F)cc1F [Sitagliptin phosphate monohydrate] | 97.7% and 96.1% | 102% | 98.1% | 110% | 102% | 103% | 109% | 117% |
| O=C(Nc1c[nH]nc1-c1nc2ccc(CN3CCOCC3)cc2[nH]1)NC1CC1 | 26.9% and 28.6% | 15.8% | 6.33% | 2.59% | 1.54% | 0.83% | 2.98% | 15.3% |
| COc1ccc([C@@H]2CC(=O)c3c(O)cc(O)cc3O2)cc1O [Hesperetin] | 105% and 99.8% | 100% | 93.3% | 112% | 107% | 108% | 86.7% | 94.8% |
| O=C(NCCO)c1cccc(-c2cc(Nc3ccc(OC(F)(F)F)cc3)ncn2)c1 | 12.1% and 23% | 20.1% | 69.5% | 76.6% | 93.2% | 91.3% | 65% | 72.3% |
| O=C(O)COCCN1CCN([C@H](c2ccccc2)c2ccc(Cl)cc2)CC1 [Levocetirizine Dihydrochloride] | 99% and 88.4% | 101% | 93.2% | 107% | 92.4% | 99.3% | 91.7% | 103% |
| CCOC(=O)c1c(CSc2ccccc2)n(C)c2cc(Br)c(O)c(CN(C)C)c12 [Arbidol HCl] | 50.6% and 70.1% | 61.6% | 48% | 54.8% | 47.8% | 32.9% | 53.5% | 43.8% |
| C=C1CCOC1=O [2-Methylenebutyrolactone] | 106% and 101% | 104% | 97.3% | 105% | 88.6% | 107% | 125% | 126% |
| COc1ccc(S(=O)(=O)NCc2ccc(C(=O)NCCc3ccc(Cl)cn3)cc2)cc1 | 83.3% and 86.3% | 81.6% | 84.3% | 105% | 83.4% | 90.9% | 92.7% | 104% |
| C[C@@H](O)[C@H]1C(=O)N2C(C(=O)O)=C(S[C@@H]3CN[C@H](CNS(N)(=O)=O)C3)[C@H](C)[C@H]12 [Doripenem Hydrate] | 95.8% and 101% | 94.1% | 94.6% | 101% | 103% | 97.5% | 96.4% | 99% |
| COc1c(N2C[C@@H]3CCCN[C@@H]3C2)c(F)cc2c(=O)c(C(=O)O)cn(C3CC3)c12 [Moxifloxacin] | 94.1% and 92.9% | 90.2% | 93.9% | 99.8% | 95.3% | 96.4% | 86.8% | 90.4% |
| COc1cc(O)cc2c1C(=O)C[C@@H](c1ccccc1)O2 [Alpinetin] | 107% and 103% | 96.5% | 101% | 109% | 109% | 110% | 102% | 106% |
| CC(C)c1cnn2c(NCc3ccccc3-n3cccn3)nc(OC3CCCNC3)nc12 (stereo not drawn) | 5.8% and 12.8% | 9.75% | 0.54% | 0.75% | 0.56% | 0.56% | 0.46% | 1.89% |
| N[C@@H]1CCCN(c2c(/C=C3\SC(=O)NC3=O)cccc2-c2ccccc2)C1 | 82.5% and 88.2% | 81.1% | 83.9% | 93% | 90.8% | 105% | 78.6% | 75.1% |
| Nc1ccc(S(=O)(=O)Nc2ncccn2)cc1 [Sodium sulfadiazine] | 98.3% and 99.1% | 102% | 106% | 97.4% | 98.1% | 102% | 109% | 96.8% |
| NCCCCCNCC12CC3CC(CC(C3)C1)C2 [IEM 1754 dihydrobroMide] | 102% and 104% | 95% | 104% | 105% | 103% | 102% | 91.4% | 100% |
| C[C@@H]1CC(=O)NN=C1c1ccc(NN=C(C#N)C#N)cc1 [Levosimendan] | 92.4% and 105% | 99.4% | 68.9% | 86% | 94.7% | 81.7% | 69.8% | 67.1% |
| Cn1nc(C(C)(C)C)cc1C(=O)N[C@@H](Cc1cccc(Cl)c1)C(=O)NCC#N [Cathepsin Inhibitor 1] | 93.5% and 89.9% | 83.2% | 93.1% | 100% | 92.4% | 98.4% | 97.8% | 95.9% |
| N#Cc1ccc(Oc2ccc3c(c2)COB3O)cc1 [Crisaborole (AN2728)] | 93.3% and 84% | 90.8% | 73.8% | 72.9% | 68.2% | 77.7% | 90% | 79.3% |
| Cc1cc(NS(=O)(=O)c2ccc(N)cc2)no1 [Sulfamethoxazole sodium] | 107% and 94.7% | 100% | 101% | 110% | 102% | 104% | 93.1% | 109% |
| O=C1C(=O)N(Cc2ccc(Cl)c(Cl)c2)c2ccccc21 [Apoptosis Activator 2] | 62.4% and 47.9% | 37.7% | 25.5% | 33.1% | 3.92% | 1.81% | 32% | 13.7% |
| CCOC(=O)NCCCC(=O)NCCc1ccccc1 | 102% and 97.9% | 98.8% | 105% | 109% | 100% | 105% | 108% | 106% |

— the supplement of paper PMC10981050
